Among the data in PubChem BioAssay AID1347426 (Functional Genomics Laboratory (NCATS/FGL), 2020) are median seed-adjusted z-score values, retold here.

About 1,400 (4.5%) of roughly 31,000 sequences were called active.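 Rule for the calls: active = median seed-adjusted z-score above 1 or below -1; inactive = the rest.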 The full list was thinned out, with actives kept by preference.

This test can be described thus: Novel Modifiers of Survival Motor Neuron (SMN) Protein: Gene Identification via Genome-wide siRNA Screen.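 Note: luminescence tracks full-length SMN protein made from the SMN2 reporter.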 The note with it: HEK293T SMN2-luciferase reporter, siRNA knockdown, 72 h; actives lie on both sides. An outline of the steps:
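HEK293T cells stably carrying an SMN2 promoter/splicing cassette–luciferase reporter were reverse-transfected with 1 pmol siRNA per well (druggable-genome library, 3 siRNAs per gene) and grown 72 h at 37 °C. Luminescence, normalized to negative-control siRNA and log10-transformed, was scored as MAD.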
For orientation: Reporter assays use an easily measured gene product as a stand-in for the process of interest.
Take CAGCAUUUAUCAAGUCUUATT against BMP6: the median seed-adjusted z-score is 0.301 (inactive). As for CGGUAUGCCUGUGACGACATT against FCER2, the median seed-adjusted z-score was -1.75 (active). Regarding GGAACAAGUAUUUAGGAAATT against CAPSL, the median seed-adjusted z-score is -0.168 (inactive). With GAGAGAAAAGGGUCACAAATT against GPR61 the figure was 0 (inactive); with GCAGAACUGCUGCUACAGATT against ANKZF1, 0.176 (inactive); with GGACCACAGACAUAGUAGATT against NCOA5, 0.947 (inactive).

On to GGAGGAAUCUCGAAUGCGATT against CNOT1, for which the median seed-adjusted z-score is 1.2 (active).

Turning to CAUGUUAAUUGUUAAGGAUTT against WFDC8, the median seed-adjusted z-score was 0.0427 (inactive).

Regarding CAUCUUAUCUACAUCUUAUTT against KCNK18, the median seed-adjusted z-score was 0.115 (inactive). Turning to UCAUAUAGGCAAAAUUUAATT against POU3F2, the median seed-adjusted z-score was -0.179 (inactive).

Consider CGUCAGCGGUUUAGCUGGATT against SLC25A10, for which the median seed-adjusted z-score is -0.571 (inactive). The result for CCAUAUUAAUGUCCAUGAUTT against PCDHB7 reads 0.365 (inactive); that for GGGCAGAUGACACCUUUGATT against TCEB2, 1.28 (active); that for CUAAAAGACCGAACAAUAATT against HNRPUL1, -0.047 (inactive). For the sequence AGAUCUGCAUGAAACAACATT against VPS16, the median seed-adjusted z-score was 0.306 (inactive). Take GCAGAAAACUCACCCGAGATT against PCDHB7: the median seed-adjusted z-score was 0.365 (inactive). As to CCGUAAACAUAUGACUAAATT against ZBTB11, the median seed-adjusted z-score was -0.105 (inactive). With CAAACGUGGACUGUCCAAATT against CA4 the figure was 0.0549 (inactive); with GACCAUUCGUACUCCUUGUTT against THAP11, -1.36 (active); with ACAACAUCAUGAUCCGAGATT against PIK3CD, 0.00831 (inactive). For the sequence CCAUCAUGCUUGAUCGGGATT against SLC4A4, the median seed-adjusted z-score is 0.43 (inactive).

As for GAGCGAAGGUCAUAAUACATT against MORC4, the median seed-adjusted z-score was 0.13 (inactive).

Turning to UUAUCACAGAGCAACCUAATT against NUBPL, the median seed-adjusted z-score is 0.105 (inactive).

GGCUGUCUGCUGUACGAGATT against NEK6: the median seed-adjusted z-score is -0.674 (inactive).

In the case of GCAUUUCUUGGGUUGGUGATT against GABPA, the median seed-adjusted z-score is 1.43 (active).

Consider CAUCCAUGGUUAAGUCAUATT against PTK6, for which the median seed-adjusted z-score was -0.295 (inactive). With CGACAAUAUUCCUUGAUGATT against CTGLF1, the median seed-adjusted z-score is 0.0231 (inactive).

For UGCUUGGCGACUUCAGUAATT against AKR1C2, the median seed-adjusted z-score was -0.109 (inactive). Take CGACUAUGCUUUAGAUUAUTT against MAS1: the median seed-adjusted z-score was -0.0551 (inactive). Regarding GGAGGUACGUGGAAAAGCATT against ORC3L, the median seed-adjusted z-score is -0.254 (inactive). For the sequence GACCCAUUGCUGUCCAACATT against EMID1, the median seed-adjusted z-score is 0.979 (inactive).

In the case of CCAUCUUAAACUCGCUCUATT against GPR114, the median seed-adjusted z-score was 0.805 (inactive). The result for ACCAUAGCCUCUCACCCUATT against RASA4 reads -1.11 (active); that for AGAAGAUUCUUGUAUUUAUTT against IL24, -0.125 (inactive); that for AGCUGGUUCACGACAUGAATT against TRIP6, 1.03 (active). For the sequence GGCUAAGAAUGACCAUUAUTT against NPR2, the median seed-adjusted z-score was 0.0712 (inactive). Turning to GAUUAGAUCUAAACAAUCUTT against TTRAP, the median seed-adjusted z-score was -0.33 (inactive). Consider CUGUUCUGCUUAUAUGGAATT against HNRPLL, for which the median seed-adjusted z-score is 0 (inactive). As for GCAAAGGCCUUGUACGUCATT against USP10, the median seed-adjusted z-score was 0.182 (inactive). As to GCACAAGUGCUGAGCCAGATT against LENG9, the median seed-adjusted z-score is 0.607 (inactive). Consider GGAACAUCUUUGUACCUAUTT against NARG1, for which the median seed-adjusted z-score was -1.02 (active). On to UGAAUUUCGUAGUUCCAUATT against CNOT8, for which the median seed-adjusted z-score is 0.375 (inactive).

Turning to AGAAUCGUGUGGAAAAAGATT against PARK7, the median seed-adjusted z-score is -0.357 (inactive). Consider CUACCGAGAUUUUAGAUGATT against POLE, for which the median seed-adjusted z-score is -1.55 (active). With CUUCAUAUCUCUUUACGUATT against PIGW the figure was -0.242 (inactive); with GGAACGAGGUGUCAGCUCUTT against RFXANK, -0.0665 (inactive); with GCUCAGAAGCAGUAAUGCATT against PQBP1, -1.12 (active). The result for GCUUUACAUGGUUUUCGAATT against CASK reads -0.422 (inactive). The result for ACGCUGUCCUGGUUCUUCATT against DGAT2L3 reads 0.247 (inactive); that for GAGGCAAUAUGAAACGAGUTT against CKMT2, -0.862 (inactive); that for GCCCUUGCCUUAUUGCUGATT against MED20, -1.66 (active). CAGUUUCAACUUUAUCAGATT against RNF144B: the median seed-adjusted z-score was 0.642 (inactive). The result for CCAGCUGCCUACAAAGACATT against CLDN14 reads -0.456 (inactive); that for GGUUAUAACGGGACGAUUUTT against KIF5C, 0.283 (inactive). As for CAAGAAUUCCGAUUUCCAATT against GNGT2, the median seed-adjusted z-score is -0.289 (inactive).

For the sequence GGAGGAUACUUUAGAACAATT against NDC80, the median seed-adjusted z-score is 0.0855 (inactive). UCUUAGAUGUCAAGCUGAATT against RNF7: the median seed-adjusted z-score was -1.18 (active). Take ACUUUGCCUUCAAGCUCUATT against SERPINA13: the median seed-adjusted z-score was -0.403 (inactive). For GGGACCGAGAGAUCAGAUATT against PPAP2C, the median seed-adjusted z-score was -1.12 (active). GGAUGAUGUACUUCUCUCATT against MLNR: the median seed-adjusted z-score is -0.038 (inactive). In the case of CGUGCUUUGAGUACCCGAATT against TAT, the median seed-adjusted z-score is 0.257 (inactive). For GCCCAAACUGAGUACAACUTT against PLA2G10, the median seed-adjusted z-score was 1.07 (active).

For the sequence AGCUCAUAGCUGACCCAGATT against ZC3H3, the median seed-adjusted z-score is -0.622 (inactive).

Turning to ACGGUUCGCUGAAAAAGAATT against PITX3, the median seed-adjusted z-score is 0 (inactive).

Regarding CGAUGUCAGUUUCUAGUAATT against USP42, the median seed-adjusted z-score is -0.0125 (inactive).

Turning to CAAUCUCCGCAAAAAUGGATT against PCMT1, the median seed-adjusted z-score was 0.139 (inactive). Take CAGCGAUGCUACGACAAUATT against PHF17: the median seed-adjusted z-score is 1.01 (active). On to GUUCAUCUCUUGUAAGGAUTT against CABP5, for which the median seed-adjusted z-score is 0.372 (inactive). For the sequence ACAUCUUCAAGGCCCUUUUTT against CTDSP2, the median seed-adjusted z-score was 0.498 (inactive). As for CCCUAAAGUUAAUCACCCATT against NUCB2, the median seed-adjusted z-score is 0.45 (inactive).
